From PubChem BioAssay
Only a selection was taken, and hits are over-represented in it overall.
LASV entry inh: blocks Lassa virus binding to or entry into cells. Potency, µM (titrated, usually from 37.9 µM), inactives show top-dose activity change, negative = inhibition, hits mostly inhibitors. hit rate 1.2% among 300,000. Lassa virus pseudotype entry inhibition, cell reporter; calls by dose curve; tested in HEK293 cells; further: potency means the concentration at half of the fitted maximal effect; on the % scale 0 is the no-effect control and ±100 the full control effect; nearly all actives have a fitted effect of over 50% in size
VACV Venus inh: vaccinia inhibition (Venus reporter); Vaccinia virus Venus reporter expression, fluorescence; Potency, µM (titrated, usually from 36.5 µM), for inactives: top-dose activity change, negative = inhibition, hits mostly inhibitors; hit rate 0.46% among 330,000; calls by dose curve; tested in A549 cells; further: potency means the concentration at half of the fitted maximal effect; on the % scale 0 is the no-effect control and ±100 the full control effect; nearly all actives have a fitted effect of over 30% in size
MARV entry inh: blocks Marburg virus binding to or entry into cells; Marburg virus pseudotyped entry inhibition, cell reporter; Potency, µM (highest dose often 37.8 µM), for the others: at the highest dose activity change, negative = inhibition, most hits filed as inhibitors; hit rate 1.8% among 300,000; AID 540276; calls by dose curve; tested in HEK293 cells; further: potency means the concentration at half of the fitted maximal effect; on the % scale 0 is the no-effect control and ±100 the full control effect
CHX counter: affects cycloheximide protein synthesis inhibition readout, counter-screen; cell reporter, cycloheximide protein synthesis inhibition counterscreen; max response, %; hit rate 12% among 300,000; in the data active means max response mostly above about 13%, no sharp cut-off; inactive means mostly below about 14%; further: read at 38.3 µM for the half of the compounds with a filed dose; 0% is about no effect
Vaccinia mCherry: inhibitors of vaccinia virus infection (mCherry reporter signal); AID 720579; Vaccinia virus mCherry reporter infection, fluorescence; hit rate 0.63% among 310,000; Potency, µM (series often up to 36.5 µM), for inactives: at the top dose activity change, negative = inhibition, hits mostly inhibitors; calls by dose curve; tested in A549 cells; further: potency means the concentration at half of the fitted maximal effect; on the % scale 0 is the no-effect control and ±100 the full control effect; nearly all actives have a fitted effect of over 35% in size
Shiga inhibitor: inhibitors of Shiga toxin in Vero cells | Vero cells, Shiga toxin protein synthesis inhibition reporter | AID 2315 | inhibition, % at 38.7 µM | hit rate 9.2% among 290,000; in the data active means inhibition mostly above about 28%, no sharp cut-off; inactive means mostly below about 43%; further: 0% is about no effect
Numbers without * were called inactive; [ ] = dose if it differs, or a comment.

What do the screens show for `CS(=O)(=O)N1N=C(c2ccccc2)CC1c1ccc2c(c1)OCO2` (centres undefined)?
LASV entry inh: inconclusive; VACV Venus inh: 0%; MARV entry inh: inconclusive; CHX counter: 66*; Vaccinia mCherry: -16%; Shiga inhibitor: 99*

How did O=C(CN1CCCCCC1)Nc1ccc([N+](=O)[O-])cc1Br do in these assays?
LASV entry inh: -8%[46.1 µM]; VACV Venus inh: -20%; MARV entry inh: 3%[46.1 µM]; CHX counter: -1; Vaccinia mCherry: inconclusive; Shiga inhibitor: 27

How did O=C(CCCc1c[nH]c2ccccc12)NCc1ccccc1F do in these assays?
LASV entry inh: 7.9µM*; VACV Venus inh: -18%; MARV entry inh: -19%[46.1 µM]; CHX counter: -6; Vaccinia mCherry: inconclusive; Shiga inhibitor: 24

How did O=C(O)/C=C/c1cn(-c2ccccc2)nc1-c1cc2ccccc2oc1=O do in these assays?
CHX counter: 22*; Shiga inhibitor: 41*

How did COC(=O)[C@@H]1CCCN1Cc1ccc2c(c1)CN(Cc1coc3ccc(C)cc3c1=O)CCO2 do in these assays?
VACV Venus inh: -10%; Vaccinia mCherry: -15%

What do the screens show for `COc1ccc(/C=N/Nc2nc3ccccc3s2)cc1O`?
LASV entry inh: inconclusive; VACV Venus inh: -15%; MARV entry inh: inconclusive; CHX counter: 33; Vaccinia mCherry: -6%; Shiga inhibitor: 68*

How did CNC(=S)NNC(=O)c1sccc1C do in these assays?
LASV entry inh: 7%; VACV Venus inh: -11%; MARV entry inh: 12%; CHX counter: 18*; Vaccinia mCherry: inconclusive; Shiga inhibitor: 34

What do the screens show for `O=C(Cc1ccc(Cl)cc1Cl)OCC(=O)N1CCCCC1`?
LASV entry inh: inconclusive; VACV Venus inh: -11%; MARV entry inh: 16%[46.1 µM]; CHX counter: 22*; Vaccinia mCherry: -22%; Shiga inhibitor: 42

How did CN(C(=O)/C=C/c1cnc2ccccc2c1)C1CCCCC1 do in these assays?
LASV entry inh: inconclusive; VACV Venus inh: -10%; MARV entry inh: inconclusive; CHX counter: 26*; Vaccinia mCherry: -10%; Shiga inhibitor: 70*

How did O=C(CSc1nnc(-c2cccnc2)n1-c1ccccc1)NCc1ccc2c(c1)OCO2 do in these assays?
LASV entry inh: 5%; VACV Venus inh: -6%; MARV entry inh: 12%[46.1 µM]; CHX counter: -3; Vaccinia mCherry: -13%; Shiga inhibitor: 19

Results for CCOCCn1c(=O)c2c(nc3n2CCN3c2ccc(C)c(C)c2)n(C)c1=O ?
LASV entry inh: -23%[46.1 µM]; VACV Venus inh: -2%; Vaccinia mCherry: -16%

Results for Cc1ccnc(NC(=O)CSc2ccccn2)c1 ?
MARV entry inh: -5%; CHX counter: 29*; Shiga inhibitor: 42

Results for CC(=O)c1ccc(-c2nnc(CCC(=O)N3CCCC(C(=O)CC(C)C)C3)o2)s1 (centres undefined) ?
CHX counter: 34*; Shiga inhibitor: 80*

What do the screens show for `COc1ccc(-c2cccc(-c3cc(=O)oc4cc(OC)c(OC)c(OC)c34)c2)cc1`?
VACV Venus inh: inconclusive; CHX counter: 26; Vaccinia mCherry: -10%; Shiga inhibitor: inactive

Results for COc1ccc(/C=C2\OC(=O)c3c(OC)cccc32)cc1OC ?
LASV entry inh: 17%; VACV Venus inh: -24%; MARV entry inh: inconclusive; CHX counter: 38*; Shiga inhibitor: 54

Results for Cc1ccc(-c2[nH]ncc2C(=O)c2cccc(F)c2)c(O)c1 ?
LASV entry inh: 4%; VACV Venus inh: -20%; MARV entry inh: -3%; CHX counter: 8.5*; Vaccinia mCherry: inactive; Shiga inhibitor: 28

Results for COc1ccc(-n2c(C)c(C)c3c(NCCCN(C)C)ncnc32)cc1 ?
LASV entry inh: 12%[46.1 µM]; VACV Venus inh: -24%; MARV entry inh: inconclusive; CHX counter: -4; Vaccinia mCherry: -13%; Shiga inhibitor: -14

What do the screens show for `O=C(CSc1ncc(S(=O)(=O)c2ccc(Cl)cc2)c(=O)[nH]1)Nc1ccc2c(c1)OCCO2`?
VACV Venus inh: 12%; MARV entry inh: 2%[46.1 µM]; Vaccinia mCherry: 7%

Results for NC(=O)c1ccc(NC(=O)Cc2cccs2)cc1 ?
LASV entry inh: -6%[46.1 µM]; VACV Venus inh: -7%; MARV entry inh: inconclusive; CHX counter: 3; Vaccinia mCherry: inactive; Shiga inhibitor: 16
